Assay results published in PubChem BioAssay (Tox21).
“And” between values parts separate entries of the source, which are not always exact repeats. Equal entries are not always repeated. Results filed as inconclusive are left out. A call without a number means that no potency is given here. Some structures have more than one record in an assay (separate samples or runs), and their calls can disagree. The source made the active and inactive calls. Unless noted, calls come from the whole dose curve.

Legend:
[1] = qHTS assay to identify small molecule antagonists of the sonic hedgehog signaling (Shh) pathway (AID 1259369); note: nearly all actives have a fitted effect of over 45% in size; note: potency is the fitted concentration of half-maximal effect
Procedure, shortened: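 Stable Gli1-Luc reporter NIH/3T3 clone; quantitative HTS in stimulated mode with conditioned medium. Luminescence measured after 24hr compound treatment at 37 C.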

[2] = molecular target: Estrogen receptor beta (Homo sapiens) (UniProt Q92731); assay: qHTS assay to identify small molecule agonists of the estrogen receptor beta (ER-beta) signaling pathway (AID 1259377; active = well fitted activation curve with a large enough effect in the signal ratio in the repeat runs, not every such curve was filed as active; the % refers to the signal ratio; note: potency is the fitted concentration of half-maximal effect)
Chain of Estrogen receptor beta (Homo sapiens) (Q92731 whole entry, looked up): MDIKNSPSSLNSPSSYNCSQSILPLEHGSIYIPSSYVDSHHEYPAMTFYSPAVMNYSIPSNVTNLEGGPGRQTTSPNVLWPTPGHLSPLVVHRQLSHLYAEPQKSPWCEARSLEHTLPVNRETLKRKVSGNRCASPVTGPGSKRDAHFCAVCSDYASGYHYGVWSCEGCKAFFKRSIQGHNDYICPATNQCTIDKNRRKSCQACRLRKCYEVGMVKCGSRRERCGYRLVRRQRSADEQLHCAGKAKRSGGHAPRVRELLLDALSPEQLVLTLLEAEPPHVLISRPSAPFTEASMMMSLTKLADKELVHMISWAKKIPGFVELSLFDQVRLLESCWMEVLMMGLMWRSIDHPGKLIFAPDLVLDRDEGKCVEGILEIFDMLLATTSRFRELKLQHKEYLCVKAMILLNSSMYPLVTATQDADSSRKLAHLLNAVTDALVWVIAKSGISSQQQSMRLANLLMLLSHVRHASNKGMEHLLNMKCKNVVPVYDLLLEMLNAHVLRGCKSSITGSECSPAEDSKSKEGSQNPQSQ
Procedure, shortened: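 qHTS in ER-beta-UAS-bla HEK293T cells: 6 hr settling, then 16 hr compound at 37C, then LiveBLAzer substrate 2 h at RT before fluorescence reading.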

[3] = molecular target: Estrogen receptor beta (Homo sapiens) (UniProt Q92731); assay: qHTS assay to identify small molecule antagonists of the estrogen receptor beta (ER-beta) signaling pathway (AID 1259378; active = well fitted inhibition curve with a large enough effect in the signal ratio in the repeat runs, not every such curve was filed as active; the % refers to the signal ratio; note: potency is the fitted concentration of half-maximal effect)
Procedure, shortened: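 ER-beta-UAS-bla HEK293T cells in 2% charcoal-stripped FBS medium treated with compound plus 1nM final 17-beta-estradiol for 16 hr at 37C. Beta-lactamase reporter read by FRET substrate fluorescence after 2 hours at room temperature.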

[4] = qHTS assay to identify small molecule agonists of the androgen receptor (AR) signaling pathway in the presence of an antagonist - cell viability counter screen (AID 1259379; active = well fitted curve in the direction sought with a large enough effect in the repeat runs; an effect the other way counts as inactive or inconclusive; note: nearly all actives have a fitted effect of over 25% in size; note: potency is the fitted concentration of half-maximal effect)
Procedure, shortened: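 Nilutamide-containing (3.0uM final) MDA-kb2 cultures, 3,000 cells/well, were treated with compounds across 15 concentrations. After 16 hr at 37C with no CO2, cell viability was determined by CellTiter-Fluor fluorescence in the luciferase assay wells.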

[5] = qHTS assay to identify small molecule agonists of the estrogen receptor beta (ER-beta) signaling pathway - cell viability counter screen (AID 1259380; active = well fitted curve in the direction sought with a large enough effect in the repeat runs; an effect the other way counts as inactive or inconclusive; note: nearly all actives have a fitted effect of over 30% in size; note: potency is the fitted concentration of half-maximal effect)
Procedure, shortened: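 Steps: plate ER-beta-UAS-bla HEK293T cells, rest 6 hr; add compounds in DMSO; incubate 16 hr at 37C, 5% CO2; add FRET substrate 2 hr; add CellTiter-Glo, wait 30 min at room temperature; read luminescence.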

[6] = qHTS assay to identify small molecule antagonists of the estrogen receptor beta (ER-beta) signaling pathway - cell viability counter screen (AID 1259382; active = well fitted curve in the direction sought with a large enough effect in the repeat runs; an effect the other way counts as inactive or inconclusive; note: nearly all actives have a fitted effect of over 55% in size; note: potency is the fitted concentration of half-maximal effect)
Procedure, shortened: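 Viability is scored by CellTiter-Glo luminescence (30 min, room temperature) in ER-beta-UAS-bla HEK293T wells already read for reporter fluorescence. Compound exposure lasts 16 hr at 37C alongside 1nM 17-beta-estradiol in charcoal-stripped serum medium.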

[7] = molecular target: Estrogen receptor (Homo sapiens) (UniProt P03372); assay: qHTS assay to identify small molecule agonists of the estrogen receptor alpha (ER-alpha) signaling pathway in the presence of an antagonist (AID 1259383); note: top concentration of the series differs between compounds; nearly all actives have a fitted effect of over 15% in size
Chain of Estrogen receptor (Homo sapiens) (P03372 whole entry, looked up): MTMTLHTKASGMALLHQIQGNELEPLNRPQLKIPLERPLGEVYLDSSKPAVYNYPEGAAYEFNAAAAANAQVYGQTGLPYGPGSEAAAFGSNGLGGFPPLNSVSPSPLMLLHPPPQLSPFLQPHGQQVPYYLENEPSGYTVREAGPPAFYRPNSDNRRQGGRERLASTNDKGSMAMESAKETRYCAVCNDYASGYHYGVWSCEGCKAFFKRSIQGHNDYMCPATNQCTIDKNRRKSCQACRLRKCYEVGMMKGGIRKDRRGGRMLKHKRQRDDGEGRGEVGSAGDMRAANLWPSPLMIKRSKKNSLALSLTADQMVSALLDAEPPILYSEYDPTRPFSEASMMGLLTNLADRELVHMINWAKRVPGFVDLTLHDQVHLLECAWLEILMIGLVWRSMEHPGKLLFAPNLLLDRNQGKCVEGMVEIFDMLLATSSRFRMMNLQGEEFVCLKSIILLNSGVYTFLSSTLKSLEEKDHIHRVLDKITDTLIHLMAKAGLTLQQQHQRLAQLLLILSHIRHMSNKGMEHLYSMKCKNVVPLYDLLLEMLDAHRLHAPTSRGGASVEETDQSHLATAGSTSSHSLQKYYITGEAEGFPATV
Procedure, shortened: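 Readout was ERE-driven luciferase luminescence in VM7Luc4E2 cells, which express full-length ER-alpha endogenously. Compounds were tested at 15 concentrations for 22hr alongside 10.0nM ICI-182,780 (final concentration).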

[8] = qHTS assay to identify small molecule agonists or antagonists of the thyroid stimulating hormone receptor (TSHR) signaling pathway - wild type cell line counter screen (AID 1259384)
Procedure, shortened: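 Wild-type Hek293 cells, 800/well, 18 h at 37C, then compound with Ro20-1724 for 30 min RT. cAMP by HTRF (cAMP-d2/anti-cAMP cryptate), 1 h RT, fluorescence read. 15 concentrations, triplicates.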

[9] = molecular target: Thyrotropin receptor (Homo sapiens) (UniProt P16473); assay: qHTS assay to identify small molecule antagonists of the thyroid stimulating hormone receptor (TSHR) signaling pathway (AID 1259385); note: nearly all actives have a fitted effect of over 20% in size; note: potency is the fitted concentration of half-maximal effect
Chain of Thyrotropin receptor (Homo sapiens) (P16473 whole entry, looked up): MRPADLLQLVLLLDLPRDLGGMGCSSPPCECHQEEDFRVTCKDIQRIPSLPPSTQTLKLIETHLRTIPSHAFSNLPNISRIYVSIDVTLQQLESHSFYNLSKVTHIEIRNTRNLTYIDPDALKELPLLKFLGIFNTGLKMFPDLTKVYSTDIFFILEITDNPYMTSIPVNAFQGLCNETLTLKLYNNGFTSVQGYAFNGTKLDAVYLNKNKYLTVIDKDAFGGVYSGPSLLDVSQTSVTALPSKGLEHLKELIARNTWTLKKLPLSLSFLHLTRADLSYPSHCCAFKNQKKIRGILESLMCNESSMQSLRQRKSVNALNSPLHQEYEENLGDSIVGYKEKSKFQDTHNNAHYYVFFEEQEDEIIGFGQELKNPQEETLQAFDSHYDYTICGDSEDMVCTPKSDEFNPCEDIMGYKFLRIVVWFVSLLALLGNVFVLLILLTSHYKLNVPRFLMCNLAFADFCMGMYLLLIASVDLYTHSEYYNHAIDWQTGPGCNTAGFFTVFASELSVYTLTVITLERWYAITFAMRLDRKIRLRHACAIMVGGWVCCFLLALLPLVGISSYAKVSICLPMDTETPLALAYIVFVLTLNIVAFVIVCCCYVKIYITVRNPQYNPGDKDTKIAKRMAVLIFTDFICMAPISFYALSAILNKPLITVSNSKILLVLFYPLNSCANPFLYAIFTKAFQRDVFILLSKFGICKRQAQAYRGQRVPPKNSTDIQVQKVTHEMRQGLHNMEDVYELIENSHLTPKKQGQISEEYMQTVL
Procedure, shortened: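 TSHR-HEK293 cells (800/well) plated 18 h, then compounds with Ro20-1724 and TSH at 1.5 ng/mL final, 30 min at room temperature. cAMP quantified by HTRF (cAMP-d2/anti-cAMP-cryptate, 1 h); 15 concentrations in triplicate.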

[10] = molecular target: Androgen receptor (Homo sapiens) (UniProt P10275); assay: qHTS assay to identify small molecule agonists of the androgen receptor (AR) signaling pathway in the presence of an antagonist (AID 1259381); note: nearly all actives have a fitted effect of over 15% in size
Chain of Androgen receptor (Homo sapiens) (P10275 whole entry, looked up): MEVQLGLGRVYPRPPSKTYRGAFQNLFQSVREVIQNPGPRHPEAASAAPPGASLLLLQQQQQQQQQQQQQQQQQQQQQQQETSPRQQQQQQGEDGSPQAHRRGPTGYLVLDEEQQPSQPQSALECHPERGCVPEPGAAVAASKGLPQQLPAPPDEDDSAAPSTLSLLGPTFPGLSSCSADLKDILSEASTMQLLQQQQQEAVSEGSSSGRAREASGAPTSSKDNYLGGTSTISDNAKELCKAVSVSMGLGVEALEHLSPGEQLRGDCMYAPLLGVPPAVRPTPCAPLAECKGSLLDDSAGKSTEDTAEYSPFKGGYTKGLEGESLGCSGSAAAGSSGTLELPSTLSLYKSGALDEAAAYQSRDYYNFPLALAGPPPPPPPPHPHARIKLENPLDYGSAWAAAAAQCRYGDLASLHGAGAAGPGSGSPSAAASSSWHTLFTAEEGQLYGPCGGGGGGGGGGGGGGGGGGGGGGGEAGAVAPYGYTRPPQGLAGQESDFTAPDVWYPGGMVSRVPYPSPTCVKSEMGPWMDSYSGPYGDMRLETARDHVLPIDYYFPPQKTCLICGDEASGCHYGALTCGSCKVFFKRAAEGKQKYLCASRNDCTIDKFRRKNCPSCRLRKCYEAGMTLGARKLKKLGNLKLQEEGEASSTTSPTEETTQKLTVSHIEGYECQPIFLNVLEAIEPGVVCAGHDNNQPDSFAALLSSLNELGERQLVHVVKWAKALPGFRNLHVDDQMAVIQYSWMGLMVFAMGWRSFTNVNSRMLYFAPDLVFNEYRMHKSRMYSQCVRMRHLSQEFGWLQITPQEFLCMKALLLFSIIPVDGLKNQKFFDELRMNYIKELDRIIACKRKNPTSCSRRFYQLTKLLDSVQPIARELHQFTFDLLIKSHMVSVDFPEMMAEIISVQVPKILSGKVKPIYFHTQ
Procedure, shortened: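 Reporter-gene luminescence from MDA-kb2 cells exposed 16hr at 37C (0% CO2) to 15-point compound titrations with 3.0uM final nilutamide as AR antagonist.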

Structure (SMILES) | Potency [1] | Potency [2] | Potency [3] | Potency [4] | Potency [5] | Potency [6] | Potency [7] | outcome [8] | Potency [9] | outcome [10]
CCCCC(CC)COCC1CO1 (centres undefined) | inactive | inactive | inactive | inactive | inactive | inactive | inactive | inactive | inactive | 
Cc1c(C(N)=O)cc([N+](=O)[O-])cc1[N+](=O)[O-] | inactive | inactive | inactive | inactive | inactive | inactive | inactive |  | inactive | 
c1ccc2c(c1)Oc1ccccc1S2 | inactive | inactive | inactive | inactive | inactive | inactive | inactive | inactive | inactive | 
c1ccc(Nc2ccccc2)cc1 | inactive | inactive | 24.3 µM (active) and inactive | 43.2 µM (active) and inactive | inactive | inactive |  |  | inactive | 
CCCCc1oc2ccccc2c1C(=O)c1cc(I)c(OCCN(CC)CC)c(I)c1 | 43.6 µM (active) and inactive | inactive | 21.9 µM (active) and 26.6 µM (active) | 43.6 µM (active) and 33.5 µM (active) | 19.5 µM (active) and 29.8 µM (active) | 19.5 µM (active) and 26.6 µM (active) | inactive |  | inactive | 
NC=O | inactive | inactive | inactive | inactive | inactive | inactive |  |  |  | 
CC(=O)CC/C=C(\C)CCC=C(C)C | inactive | inactive | inactive | inactive | inactive | inactive | inactive | inactive | inactive | 
CCCCCCCCCC(=O)OC | inactive | inactive | inactive | inactive | inactive | inactive |  |  | inactive | 
c1cc(-c2ccncc2)ccn1 | inactive | inactive | inactive | inactive | inactive | inactive | inactive | inactive | inactive | 
Cc1ccc2c(n1)Oc1ccc(C(C)C(=O)OCC(=O)N(C)C)cc1C2 (centres undefined) | inactive | inactive | inactive | inactive | inactive | inactive | inactive |  | inactive | inactive
CCOC(=O)C(C#N)=C(c1ccccc1)c1ccccc1 | inactive | inactive | 4.33 µM (active) and 5.31 µM (active) | inactive | inactive | inactive |  | inactive | inactive | 
CCCCOCCOCCOCCO | inactive | inactive | inactive | inactive | inactive | inactive | inactive | inactive | inactive | 
CC(=O)O[C@]1(C(C)=O)CC[C@H]2[C@@H]3C=C(Cl)C4=CC(=O)[C@@H]5C[C@@H]5[C@]4(C)[C@H]3CC[C@@]21C | 4.32 µM (active) and 27.3 µM (active) and inactive | inactive | 54.5 µM (active) | inactive | inactive | inactive |  |  | inactive | 
CCC(C)c1ccccc1O (centres undefined) | inactive | inactive | inactive | inactive | inactive | inactive |  | inactive | inactive | 
c1ccc2c(c1)c1cccc3ccc4cccc2c4c31 | inactive | 60.7 µM (active) and inactive | inactive | inactive | inactive | inactive | inactive |  | inactive | inactive
Nc1ncnc2nc[nH]c12 | inactive | inactive | inactive | inactive | inactive | inactive | inactive | inactive | inactive | 
CC(C)OB(OC(C)C)OC(C)C | inactive | inactive | inactive | inactive | inactive | inactive | inactive |  |  | 
CC1=CC2C3CC(C=C3C)C2C1 (centres undefined) | inactive and 21.7 µM (active) | inactive | inactive | inactive |  | inactive | inactive | inactive | inactive | 
CCCCNS(=O)(=O)c1ccccc1 | inactive | inactive | inactive | inactive | inactive | inactive | inactive | inactive | inactive | 
OC(CCl)CCl | inactive | inactive | inactive | inactive | inactive | inactive | inactive |  | inactive | 
O=C(OCc1ccccc1)c1ccccc1O | inactive | inactive | inactive | inactive | inactive | inactive | inactive | inactive | inactive | 
COC(=O)c1ccccc1 | inactive | inactive | inactive | inactive | inactive | inactive |  | inactive | inactive | 
CC(C)CC(C)(O)C#CC(C)(O)CC(C)C (centres undefined) | 9.49 µM (active) and inactive | inactive | inactive | inactive | inactive | inactive |  |  | inactive | 

Structure (SMILES) | Potency [1] | Potency [2] | Potency [3] | Potency [4] | Potency [5] | Potency [6] | Potency [7] | outcome [8] | Potency [9] | outcome [10]
Cc1cccc([N+](=O)[O-])c1C | inactive | inactive | inactive | inactive | inactive | inactive | inactive |  |  | inactive
Cc1[nH]c(=O)c(C#N)cc1-c1ccncc1 | inactive | inactive | inactive | inactive | inactive | inactive | inactive | inactive | inactive | 
Cc1ncc[nH]1 | inactive | inactive | inactive | inactive | inactive | inactive |  | inactive | inactive | 
C=C(C)C(=O)OCCOC(=O)C(=C)C | inactive | inactive | inactive | inactive | inactive | inactive | inactive |  | inactive | inactive
CC(=O)C1(C)CC2=C(CCCC2(C)C)CC1C (centres undefined) | inactive | inactive | inactive | inactive | inactive | inactive |  | inactive | 43.3 µM (active) | inactive
CN(C)c1nc(N(C)C)nc(N(C)C)n1 | inactive | inactive | inactive | inactive | inactive | inactive |  |  | inactive | 
Clc1nc(Cl)c(Cl)c(Cl)c1Cl | inactive | inactive | inactive | 61.4 µM (active) | inactive | inactive |  |  | inactive | 
Cn1cnc([N+](=O)[O-])c1Sc1ncnc2nc[nH]c12 | 30.4 µM (active) | inactive | inactive | inactive | 4.83 µM (active) and 8.41 µM (active) | inactive | inactive | inactive | inactive | 
C[C@]12CCC(=O)C=C1CC[C@@H]1[C@@H]2C(=O)C[C@@]2(C)[C@H]1CC[C@]2(O)C(=O)CO | 54.5 µM (active) and inactive | inactive | inactive | inactive | inactive | inactive | inactive |  |  | 
O=C(c1ccccc1)c1ccccc1O | inactive | inactive | inactive | inactive | inactive | inactive |  |  | inactive | inactive
CC(C)=CCCC(C)CCO (centres undefined) | inactive | inactive | inactive | inactive | inactive | inactive | inactive |  | inactive | 
O=C=Nc1ccc(Cc2ccc(N=C=O)cc2)cc1 | inactive | inactive | inactive | inactive | inactive | inactive |  | inactive | inactive | 
C[C@]12CC[C@H]3[C@@H](CCC4=CC(=O)CC[C@@]43C)[C@@H]1CC[C@@H]2C(=O)CO | 15.4 µM (active) and inactive | inactive | inactive | inactive |  | inactive | inactive |  |  | 
c1ccc2cc(Nc3ccc(Nc4ccc5ccccc5c4)cc3)ccc2c1 | inactive | inactive | inactive | inactive | inactive | inactive |  |  |  | inactive
c1ccncc1 | inactive | inactive | inactive | inactive | inactive | inactive | inactive |  | inactive | 
CCCCOCCOCCO | inactive | inactive | inactive | inactive | inactive | inactive | inactive | inactive | inactive | 
Cc1cccc(C(=O)O)c1 |  | inactive | inactive | inactive | inactive | inactive | inactive |  | inactive | inactive
O=C(Nc1ccc(Cl)cc1)Nc1ccc(Cl)c(Cl)c1 | 12.1 µM (active) and inactive | inactive |  | 21.6 µM (active) and 24.3 µM (active) and 26.6 µM (active) | 1.08 µM (active) and 2.17 µM (active) | inactive | inactive | inactive | 61.1 µM (active) | inactive
COc1ccc(OC)c(C(O)CNC(=O)CN)c1 (centres undefined) | inactive |  |  | inactive |  | inactive | inactive |  | inactive | 
CC(C)OC(=O)C(C)(C)Oc1ccc(C(=O)c2ccc(Cl)cc2)cc1 | 27.3 µM (active) and inactive | inactive |  | inactive | inactive | inactive | inactive | inactive | 26.6 µM (active) | inactive
CC(C)(C)NC(=O)[C@H]1CC[C@H]2[C@@H]3CC[C@H]4NC(=O)C=C[C@]4(C)[C@H]3CC[C@]12C | 2.7 µM (active) and inactive |  |  | inactive |  | inactive | inactive |  |  | 
COC(C)COC(C)COC(C)CO (centres undefined) |  | inactive | inactive | inactive | inactive | inactive | inactive | inactive | inactive | inactive
COC(=O)C1=C(C)NC(C)=C(C(=O)OCCN(C)Cc2ccccc2)C1c1cccc([N+](=O)[O-])c1 (centres undefined) | 68.2 µM (active) |  |  | 60.8 µM (active) | 68.2 µM (active) and 29.8 µM (active) | 60.8 µM (active) | inactive |  | inactive | 
